# Assay results from PMC5540273 (PLoS ONE, 2017).
# Where two headings read alike, the source gives them in different places.
# Legend:
# Details in all cases: n = 1
# CDK4 = tested on: CDK4
# CDK5 = tested on: CDK5
# CDK7 = tested on: CDK7
# CDK8 = tested on: CDK8
# CDK9 = tested on: CDK9
# CDKL1 = tested on: CDKL1
# CDKL2 = tested on: CDKL2
# CDKL3 = tested on: CDKL3
# CDKL5 = tested on: CDKL5
# CHEK1 = tested on: CHEK1
# [1] = concentration: 1 μM, replicates: in singlicate
# 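Further: KINOMEscan kinase panel screen.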
SMILES,%Inh (CDK4; [1]),%Inh (CDK5; [1]),%Inh (CDK7; [1]),%Inh (CDK8; [1]),%Inh (CDK9; [1]),%Inh (CDKL1; [1]),%Inh (CDKL2; [1]),%Inh (CDKL3; [1]),%Inh (CDKL5; [1]),%Inh (CHEK1; [1]),%Inh (CDK4; 1 µM),%Inh (CDK5; 1 µM),%Inh (CDK7; 1 µM),%Inh (CDK8; 1 µM),%Inh (CDK9; 1 µM),%Inh (CDKL1; 1 µM),%Inh (CDKL2; 1 µM),%Inh (CDKL3; 1 µM),%Inh (CDKL5; 1 µM),%Inh (CHEK1; 1 µM)
Cc1nnc(-c2ccc3occ(-c4ccc(S(C)=O)cc4)c3c2)[nH]1 (stereo not drawn),0%,0%,0%,0%,0%,0%,0%,0%,12%,0%,–,–,–,–,–,–,–,–,–,–
Cc1ccc(NC(=O)Nc2cccc(Cl)c2)cc1-c1ccc(C(=O)Nc2ccncc2)cc1 [GSK1398468],0%,0%,0%,0%,0%,13%,52%,0%,0%,0%,–,–,–,–,–,–,–,–,–,–
COc1ccc(Nc2nccc(NCCNC(=O)Nc3ccccc3F)n2)cc1 [GSK1379901],0%,0%,0%,0%,1%,4%,9%,0%,3%,0%,–,–,–,–,–,–,–,–,–,–
NC(=O)c1nnc2ccccc2c1N,0%,0%,14%,26%,15%,44%,1%,17%,9%,0%,–,–,–,–,–,–,–,–,–,–
COC(=O)c1c(-c2ccccc2)c2cc(OC)ccc2c(=O)n1Cc1ccccc1,0%,11%,15%,7%,9%,3%,13%,12%,0%,0%,–,–,–,–,–,–,–,–,–,–
Cc1ccc(C(=O)Nc2ccc(Nc3ccnc4cc(-c5ccccn5)ccc34)cc2O)cc1.Cl [GW440146],32%,0%,0%,23%,0%,0%,18%,0%,2%,0%,–,–,–,–,–,–,–,–,–,–
O=C(O)COc1ncnc2cc(-c3ccc4[nH]ncc4c3)sc12,0%,45%,30%,4%,0%,11%,0%,13%,17%,0%,–,–,–,–,–,–,–,–,–,–
COc1ccccc1CNC(=O)c1cc(C(=O)c2ccccc2C)c[nH]1 [GSK364507],0%,9%,0%,5%,0%,10%,16%,0%,0%,0%,–,–,–,–,–,–,–,–,–,–
Cc1cc(-c2ccc3c(c2)CC[C@@H](N[C@@H](C)c2ccccc2)C3)cnc1N.Cl [GW412617],26%,4%,0%,14%,0%,0%,18%,0%,0%,14%,–,–,–,–,–,–,–,–,–,–
Cl.O=C(Nc1cccc(-c2nn3ncccc3c2-c2ccnc(Nc3cccnc3)n2)c1)c1c(F)cccc1F [GSK312879],0%,0%,0%,0%,0%,1%,19%,0%,0%,12%,–,–,–,–,–,–,–,–,–,–
C[C@@H]1CCCCN1c1cc(-c2ccc3c(N)n[nH]c3c2)nc(N)n1 [GSK2258759],21%,0%,0%,20%,0%,6%,6%,0%,0%,0%,–,–,–,–,–,–,–,–,–,–
Cc1c(Cn2ccn3c(=O)cc(N4CCOCC4)nc23)cccc1C(F)(F)F [GSK2289044],4%,0%,0%,0%,0%,3%,10%,0%,16%,0%,–,–,–,–,–,–,–,–,–,–
CC(C)(C)c1ccc(C(=O)Nc2cn3cc(-c4cccnc4)ccc3n2)cc1,0%,3%,35%,6%,12%,39%,6%,20%,0%,25%,–,–,–,–,–,–,–,–,–,–
Nc1ncnc2[nH]c(-c3ccccc3)nc12 [AH5015],7%,0%,0%,0%,0%,6%,32%,0%,0%,0%,–,–,–,–,–,–,–,–,–,–
Cc1cccc(-c2nc(C)cc(Nc3ccncc3)n2)n1 [GSK257997],28%,0%,0%,0%,95.9%,3%,0%,0%,6%,0%,–,–,–,–,–,–,–,–,–,–
CC(C)(C)c1ccc(C(=O)Nc2cn3cc(Cl)ccc3n2)cc1,0%,18%,0%,7%,0%,19%,0%,0%,0%,0%,–,–,–,–,–,–,–,–,–,–
Cl.c1ccc(-c2n[nH]cc2-c2ccnc(-c3ccc(CN4CCOCC4)cc3)c2)nc1 [GW776245],0%,12%,0%,52%,0%,59%,9%,6%,0%,0%,–,–,–,–,–,–,–,–,–,–
Cc1ccc(NC(=O)Nc2cccc(C(F)(F)F)c2)cc1 [GSK955403],–,–,–,–,–,–,–,–,–,–,0%,0%,12%,0%,0%,14%,0%,4%,0%,5%
